This passage reports growth results from PubChem BioAssay (NCI).

The structures appear in SMILES notation. About 83,000 compounds went through this panel and 20% of them were active in at least one assay; those are over-represented in the sample as a whole.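 96-well plates, one dose, 48 hours. Percent growth reported; active if below 10.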 Calls of active or inactive are those of the source.

The first assay deals with RXF 393 renal. Briefly: NCI-60 one-dose screen, 48 h (100 = growth as untreated, 0 = no growth, -100 = all killed). To be noted: 10 µM unless noted.
For `COc1cccc2c1c1nc3cc(C)c(C)cc3nc1n2CCN(C)C`, the growth was 30% (inactive).

Turning to `COc1cc(NC(C)CCCNC(=O)CCC(=O)NCCCNCCCCCCCCCCNCCCNC(=O)CCC(=O)NCCCC(C)Nc2cc(OC)cc3cccnc23)c2ncccc2c1` (centres undefined), the growth is 88.1% [8 µM] (inactive).

Regarding `COc1cc(/C=C\C(=O)O)ccc1OCc1ccccc1`, the growth is 103% (inactive).

Consider `CCc1c(Cl)nc(N)nc1Nc1ccc(C)c(C)c1`, for which the growth was 93.9% (inactive).

For `COc1cc2nc(-c3ccc(C(F)(F)F)cc3)cc(OCCCN3CCOCC3)c2cc1OC`, the growth was 14.5% (inactive).

For `CCN(CC)c1ccc(/C=N/NC(=O)CSc2nc3ccccc3c(=O)n2Cc2ccc(S(N)(=O)=O)cc2)c(O)c1`, the growth was 42.6% (inactive).

With `O=C(c1nnc(Nc2ccccc2Br)o1)c1c[nH]c2ccccc12`, the growth is 125% (inactive).

On to `NNC(=O)c1ccc(-n2nc(-c3ccccc3)c3ccccc32)cc1`, for which the growth was 61.7% (inactive).

In the case of `Cc1cnc(C(=O)Nc2nc3ccc(S(=O)(=O)Nc4ccc(C5(C(F)(F)F)CC5)cc4)cc3[nH]2)cn1`, the growth was -17.4% (active).

On to `CCCCCCCCOc1ccc(/C=N/Nc2cc(C)nc3ccc(Br)cc23)cc1`, for which the growth is 88.3% (inactive).

On to `Cc1ccc(NC(=O)c2cc(-c3nc4ccccc4s3)c(=O)n(NS(=O)(=O)c3ccc(Cl)cc3)c2N)cc1`, for which the growth is 112% (inactive).

Consider `N/C(=N\C(N)=N\c1nc2ccccc2s1)c1cnccn1`, for which the growth is -43% (active).

With `CCN(CC)CCCC(C)Nc1cc(O)cc2cccnc12` (centres undefined), the growth is 105% (inactive).

Turning to `COc1ccccc1NS(=O)(=O)c1cccc(C(=O)Nc2ccc(Br)cc2)c1`, the growth was 57.7% (inactive).

With `COc1c(Cl)c2c(c(OC)c1OC)-c1ccc(SC)c(=O)cc1[C@@H](NC(=O)OCC(F)(F)F)CC2`, the growth was 18.7% (inactive).

Regarding `O=C(Cn1c[n+](CC(=O)c2ccc(-c3ccccc3)cc2)c2ccccc21)Nc1cccc2cccnc12`, the growth was 83.7% (inactive).

For the molecule `CC(=O)CCC(=O)OCc1cc(=O)c(O)co1`, the growth is 113% (inactive).

Take `COc1ccccc1NC(=O)C1CC(c2ccc(F)cc2)=NO1` (centres undefined): the growth is 97% (inactive).

Turning to `COc1cccc(-c2nc3occn3c2-c2ccnc(NCCNS(=O)(=O)c3cccc4ccccc34)n2)c1`, the growth was 102% (inactive).

`N#C/C(=C\c1ccc([N+](=O)[O-])s1)c1nc2cc(Cl)ccc2s1`: the growth is 6.88% (active).

`CNC(=O)c1cccc(Cn2nc(C)c(NC(=O)c3ccc(COc4ccc(C(F)(F)F)cc4C)cc3)c2C)n1`: the growth is 64.5% (inactive).

As to `N#Cc1c(NCc2ccccc2I)sc2c1CCCCC2`, the growth is 93.6% (inactive).

For the molecule `CCCCCN1C=C/C(=C\C(=O)n2ccc3ccccc32)c2ccccc21`, the growth was 103% (inactive).

With `COc1ccc(C(=O)c2cc(C)c(OC)c(C)c2)c(OC)c1OC(=O)C(Cl)Cl`, the growth is 38.7% (inactive).

`NC(=NCc1ccccc1)C(N=Nc1ccccc1)C(=O)NCc1ccccc1` (centres undefined): the growth is 72.6% (inactive).

Consider `N#CC1C(C#N)C2c3ccccc3C=CN2C1C(=O)c1ccc(Br)cc1` (centres undefined), for which the growth is 105% (inactive).

In the case of `O=S(=O)(NCCNc1nccc(-c2c(-c3cccc(O)c3)nc3occn23)n1)c1cccc(F)c1`, the growth is 91.6% (inactive).

On to `COc1cc2oc(-c3cccc(C(=O)Nc4ccc5c(c4)OCO5)c3)cc(=O)c2c(O)c1OC`, for which the growth is 81.5% (inactive).

Turning to `COc1cc(/C=C/c2cc(O)c(C(C)=O)c(O)c2)cc2c1O[C@]1(C)CC[C@@H](O)C(C)(C)[C@H]1C2`, the growth was -19.4% (active).

Take `Cc1cnc(C(=O)Nc2nc3ccc(S(=O)(=O)Nc4ccc(C(C)(C)C)cc4)cc3[nH]2)cn1`: the growth was -13.9% (active).

On to `O=S(=O)(Nc1ccc(-n2cnc3cc(-c4ccc(O)cc4)ccc32)cc1)c1ccccc1`, for which the growth is 103% (inactive).

Take `Nc1n[nH]c2cccc(C#Cc3cccc(C(=O)Nc4cc(CN5CCOCC5)cc(C(F)(F)F)c4)c3)c12`: the growth is 24% (inactive).

Regarding `COc1ccc(C(=O)c2cc(C)c(OC)c(C)c2)c(OC)c1N(C(=O)CCl)C(=O)CCl`, the growth was 23.7% (inactive).

As for `O=S(=O)(NCCNc1nccc(-c2c(-c3cccc(O)c3)nc3occn23)n1)c1ccccc1`, the growth was 90.3% (inactive).

Take `CC(C)(C)c1ccc(NS(=O)(=O)c2ccc3nc(NC(=O)c4cnccn4)[nH]c3c2)cc1`: the growth is 13.5% (inactive).

For the molecule `C#CCNC(=O)c1cccc2c1cc(C)n2-c1nc2c(c(NCc3ccccc3)n1)CCCC2`, the growth was -68.1% (active).

`NC1=NN=C(N)C1=Cc1cc2ccccc2n2nnnc12`: the growth is 110% (inactive).

A further assay deals with SF-268 CNS. The assay is described as above. The note with it: 10 µM unless noted.
For `COc1cccc2c1c1nc3cc(C)c(C)cc3nc1n2CCN(C)C`, the growth was 37.9% (inactive).

In the case of `COc1cc(NC(C)CCCNC(=O)CCC(=O)NCCCNCCCCCCCCCCNCCCNC(=O)CCC(=O)NCCCC(C)Nc2cc(OC)cc3cccnc23)c2ncccc2c1` (centres undefined), the growth was 66% [8 µM] (inactive).

As for `COc1cc(/C=C\C(=O)O)ccc1OCc1ccccc1`, the growth is 94.8% (inactive).

For `CCc1c(Cl)nc(N)nc1Nc1ccc(C)c(C)c1`, the growth is 97.9% (inactive).

On to `COc1cc2nc(-c3ccc(C(F)(F)F)cc3)cc(OCCCN3CCOCC3)c2cc1OC`, for which the growth is 56.1% (inactive).

For the molecule `CCN(CC)c1ccc(/C=N/NC(=O)CSc2nc3ccccc3c(=O)n2Cc2ccc(S(N)(=O)=O)cc2)c(O)c1`, the growth is 18.6% (inactive).

Turning to `O=C(c1nnc(Nc2ccccc2Br)o1)c1c[nH]c2ccccc12`, the growth is 105% (inactive).

Take `NNC(=O)c1ccc(-n2nc(-c3ccccc3)c3ccccc32)cc1`: the growth was 64% (inactive).

For `Cc1cnc(C(=O)Nc2nc3ccc(S(=O)(=O)Nc4ccc(C5(C(F)(F)F)CC5)cc4)cc3[nH]2)cn1`, the growth is 47% (inactive).

Turning to `CCCCCCCCOc1ccc(/C=N/Nc2cc(C)nc3ccc(Br)cc23)cc1`, the growth is 86.3% (inactive).

Regarding `Cc1ccc(NC(=O)c2cc(-c3nc4ccccc4s3)c(=O)n(NS(=O)(=O)c3ccc(Cl)cc3)c2N)cc1`, the growth was 94.2% (inactive).

On to `N/C(=N\C(N)=N\c1nc2ccccc2s1)c1cnccn1`, for which the growth is 26.5% (inactive).

Regarding `CCN(CC)CCCC(C)Nc1cc(O)cc2cccnc12` (centres undefined), the growth was 98.6% (inactive).

Consider `COc1ccccc1NS(=O)(=O)c1cccc(C(=O)Nc2ccc(Br)cc2)c1`, for which the growth is 30.9% (inactive).

Regarding `COc1c(Cl)c2c(c(OC)c1OC)-c1ccc(SC)c(=O)cc1[C@@H](NC(=O)OCC(F)(F)F)CC2`, the growth is 27.2% (inactive).

`O=C(Cn1c[n+](CC(=O)c2ccc(-c3ccccc3)cc2)c2ccccc21)Nc1cccc2cccnc12`: the growth is 20.3% (inactive).

Regarding `CC(=O)CCC(=O)OCc1cc(=O)c(O)co1`, the growth was 97.7% (inactive).

As for `COc1ccccc1NC(=O)C1CC(c2ccc(F)cc2)=NO1` (centres undefined), the growth was 97.4% (inactive).

As for `COc1cccc(-c2nc3occn3c2-c2ccnc(NCCNS(=O)(=O)c3cccc4ccccc34)n2)c1`, the growth was 96.8% (inactive).

As for `N#C/C(=C\c1ccc([N+](=O)[O-])s1)c1nc2cc(Cl)ccc2s1`, the growth is 27.9% (inactive).

As for `CNC(=O)c1cccc(Cn2nc(C)c(NC(=O)c3ccc(COc4ccc(C(F)(F)F)cc4C)cc3)c2C)n1`, the growth was 61.2% (inactive).

With `N#Cc1c(NCc2ccccc2I)sc2c1CCCCC2`, the growth is 93.7% (inactive).

Turning to `CCCCCN1C=C/C(=C\C(=O)n2ccc3ccccc32)c2ccccc21`, the growth was 92.5% (inactive).

As to `COc1ccc(C(=O)c2cc(C)c(OC)c(C)c2)c(OC)c1OC(=O)C(Cl)Cl`, the growth was 25% (inactive).

`NC(=NCc1ccccc1)C(N=Nc1ccccc1)C(=O)NCc1ccccc1` (centres undefined): the growth was 53.5% (inactive).

With `N#CC1C(C#N)C2c3ccccc3C=CN2C1C(=O)c1ccc(Br)cc1` (centres undefined), the growth was 95.1% (inactive).

On to `O=S(=O)(NCCNc1nccc(-c2c(-c3cccc(O)c3)nc3occn23)n1)c1cccc(F)c1`, for which the growth was 93.1% (inactive).

For the molecule `COc1cc2oc(-c3cccc(C(=O)Nc4ccc5c(c4)OCO5)c3)cc(=O)c2c(O)c1OC`, the growth was 58.7% (inactive).

As for `COc1cc(/C=C/c2cc(O)c(C(C)=O)c(O)c2)cc2c1O[C@]1(C)CC[C@@H](O)C(C)(C)[C@H]1C2`, the growth is 55.8% (inactive).

In the case of `Cc1cnc(C(=O)Nc2nc3ccc(S(=O)(=O)Nc4ccc(C(C)(C)C)cc4)cc3[nH]2)cn1`, the growth was 48.1% (inactive).

With `O=S(=O)(Nc1ccc(-n2cnc3cc(-c4ccc(O)cc4)ccc32)cc1)c1ccccc1`, the growth is 78.4% (inactive).

In the case of `Nc1n[nH]c2cccc(C#Cc3cccc(C(=O)Nc4cc(CN5CCOCC5)cc(C(F)(F)F)c4)c3)c12`, the growth was 41.9% (inactive).

`COc1ccc(C(=O)c2cc(C)c(OC)c(C)c2)c(OC)c1N(C(=O)CCl)C(=O)CCl`: the growth was 24.6% (inactive).

For `O=S(=O)(NCCNc1nccc(-c2c(-c3cccc(O)c3)nc3occn23)n1)c1ccccc1`, the growth is 85.3% (inactive).

As to `CC(C)(C)c1ccc(NS(=O)(=O)c2ccc3nc(NC(=O)c4cnccn4)[nH]c3c2)cc1`, the growth is 37.7% (inactive).

As to `C#CCNC(=O)c1cccc2c1cc(C)n2-c1nc2c(c(NCc3ccccc3)n1)CCCC2`, the growth was -23.6% (active).

Take `NC1=NN=C(N)C1=Cc1cc2ccccc2n2nnnc12`: the growth was 98.6% (inactive).
